# PubChem BioAssay AID504714 (Sanford-Burnham Center for Chemical Genomics, 2011)
# Screen size: about 1,000 compounds; fewer than 10 were called active. No rule for the calls is given here. Not all results are given here.
# Assay: uracil-DNA glycosylase inhibition, oligo cleavage readout – biochemical, single concentration, fluorescence, FAM/TAMRA oligo, counter-screen for APOBEC3A inhibitor project, confirmation (AID 504714)
# Conditions: UDG counterscreen, at 20 µM, hits give high values
row,Structure (SMILES),inhibition
1,CCCN1C2=C(C(=O)CCC2)C(c2ccc(O)c(Br)c2)C2=C1CCCC2=O,0.9% (inactive)
2,COc1ccc(CNc2nnnn2C)cc1,-2.73% (inactive)
3,CCN1C(=NCC(C)C)N[C@@H](CCc2ccccc2)[C@H](C(=O)NCC(C)C)[C@H]1C,-1.61% (inactive)
4,COC(=O)C[n+]1cccc2ccccc21,-1.97% (inactive)
5,N#Cc1ccsc1NC(=O)CN1CCN(S(=O)(=O)c2cc(Cl)ccc2Cl)CC1,-0.63% (inactive)
6,COc1ccc(Br)cc1CN(C)C(=O)C1CC(=O)N(C2CCCC2)C1 (centres undefined),1.84% (inactive)
7,COCCCn1c(Cc2csc(Nc3cccc(Cl)c3)n2)nnc1SCC(=O)OC1CCCCC1,5.59% (inactive)
8,COc1ccc(CCNC(=O)COC(=O)/C=C/c2cccs2)cc1OC,-1.3% (inactive)
9,COc1ccccc1CCNC(=O)C1CCN(C(=O)/C=C/c2ccccc2)CC1,2% (inactive)
10,CCCCNC(=O)CSc1nc2ccc(NC(=O)CSc3nnc(N)s3)cc2s1,-1.96% (inactive)
11,CC(C)CCOc1ccc(C(=O)C[N+]2(C)CCOCC2)cc1,1.5% (inactive)
12,O=C(c1ccc(CS(=O)(=O)c2ccccc2)o1)N1CCN(c2ccccc2)CC1,-1.02% (inactive)
13,COC(=O)C1=C(C)N(Cc2ccccc2)C(=NCCCOC(C)C)N[C@H]1c1ccccc1,-3.67% (inactive)
14,CC1(C)CC(N2CCN(C(c3ccccc3)c3ccccc3)CC2)=CC(=[N+]2CCCCC2)C1,-2.53% (inactive)
15,S=C(Nc1cccnc1)Nc1ccccn1,-1.6% (inactive)
16,CC1(C)Oc2ccc3ccc(=O)oc3c2/C(=C/NCCO)C1=O,-2.48% (inactive)
17,NS(=O)(=O)c1cc(C(=O)OCC(=O)NNC(=O)c2ccccc2)ccc1Cl,5.01% (inactive)
18,O=C1c2oc3ccccc3c(=O)c2C(c2cccc(O)c2)N1c1ccccn1 (centres undefined),3.41% (inactive)
19,CSc1nnc(SCc2nc3sc(C(=O)O)c(C)c3c(=O)[nH]2)s1,-3.34% (inactive)
20,CCn1c(SCC(=O)Nc2cccc(F)c2)nnc1-c1cc2cc(Br)ccc2o1,6.96% (inactive)
21,CCOC(=O)c1ccc(NC(=O)CSc2ncccn2)cc1,1.35% (inactive)
22,Cc1ccc(CCCOC(=O)C[N+]2(C)CCCCC2)cc1,0.55% (inactive)
23,C[N+](C)(CCCCCC[N+](C)(C)CCCN1C(=O)c2cccc3cccc(c23)C1=O)CCCN1C(=O)c2cccc3cccc(c23)C1=O,1.2% (inactive)
24,CC(Oc1ccc(F)cc1)C(=O)Nc1cc(S(=O)(=O)N2CCOCC2)ccc1N1CCN(C)CC1 (centres undefined),-3.61% (inactive)
25,C=CC1=C(C(=O)O)N2C(=O)[C@@H](NC(=O)/C(=N/OCC(=O)O)c3csc(N)n3)[C@H]2SC1,-3.4% (inactive)
26,O=C(COC(=O)c1cnc(Cl)c(Cl)c1)NCc1ccco1,0.62% (inactive)
27,Cc1ccc(C(=O)N/N=C\c2cc(Br)c(Br)o2)cn1,2.94% (inactive)

row,Structure (SMILES),inhibition
1,CC(C)c1ccc(/C=C2\NC(=O)NC2=O)cc1,-1.04% (inactive)
2,CC[n+]1cc(C)ccc1/C=C/c1ccc(N(C)C)cc1,-2.09% (inactive)
3,CS(=O)(=O)c1ccc2c(c1)SC1=NC(=O)/C(=C/c3ccco3)C(=N)N12,1.37% (inactive)
4,CC(=O)Nc1ccc(NC(=O)C2CCCN(S(=O)(=O)c3ccc(Cl)cc3)C2)cc1 (centres undefined),7.05% (inactive)
5,CCNC(=O)COC(=O)CCNC(=O)c1cccc(C)c1,-0.25% (inactive)
6,CC(=O)Nc1ccc(Nc2cc(C)nc(Nc3ccc(NC(C)=O)cc3)n2)cc1,4.81% (inactive)
7,CCCCCCCC[n+]1cccc(C(=O)N2c3c(nc(N)[nH]c3=O)NC(C)C2C)c1 (centres undefined),-1.86% (inactive)
8,C[n+]1ccc(C(=O)NCc2ccccc2)cc1,-2.62% (inactive)
9,CCN1C(=NCCc2cccnc2)N[C@@H](c2ccccc2)[C@H](C(=O)OC)[C@H]1C,-0.96% (inactive)
10,O=C(Nc1cccc(-c2nc3ccccc3[nH]2)c1)c1ccc(C(=O)Nc2cccc(-c3nc4ccccc4[nH]3)c2)cc1,-1.03% (inactive)
11,CC(/C=C/c1ccccc1)=N\NC(=O)C1CC1(C)c1ccccc1 (centres undefined),1.23% (inactive)
12,Cc1cc2c(cc1C)[n+](C)cn2CC(O)COCC1CC=CCC1 (centres undefined),4.84% (inactive)
13,Cc1csc(SCC(=O)Nc2sccc2C#N)n1,-2.94% (inactive)
14,COc1ccc(C)cc1NC(=O)CCCN1C(=O)NC(C)(C)C1=O,2.69% (inactive)
15,CCN(CC)CCCNC(=O)CCn1nc(-c2ccc(Cl)cc2)ccc1=O,-0.02% (inactive)
16,N#Cc1ncc(C(F)(F)F)cc1Oc1cccnc1,-2.52% (inactive)
17,C[N+]1(CCNC(=O)/C=N/O)CCCCC1,2.37% (inactive)
18,CSc1nnc(-c2ccncc2)n1CCCN1CCCC1=O,2.58% (inactive)
19,C[N+]1(CC(O)COc2ccccc2)CCN(C(=O)c2ccc([N+](=O)[O-])cc2)CC1 (centres undefined),-0.77% (inactive)
20,CCCc1nc(-c2cc3cc(C)ccc3[nH]c2=O)no1,-1.41% (inactive)
21,CCN1C(=NCc2ccc(OC)cc2)N[C@@H](CCc2ccccc2)[C@H](C(=O)NCc2ccc(OC)cc2)[C@H]1C,2.26% (inactive)
22,CCS(=O)(=O)c1ccc(-c2cccc(NC(=O)c3ccc(Br)o3)c2)nn1,-1.58% (inactive)
23,COc1ccc(Cc2nnc(NC(=O)c3ccc(OC)cc3OC)s2)cc1,2.26% (inactive)
24,Cc1nnc(N/N=C/c2ccccn2)[nH]c1=O,3.44% (inactive)
25,COc1ccccc1-c1noc(CSc2nc(C)cc(=O)[nH]2)n1,-1.99% (inactive)
26,N#Cc1ccccc1CN1C(=O)S/C(=C/c2cccn2-c2cccc(C(=O)O)c2)C1=O,-1.19% (inactive)
27,CC[n+]1c(C)n(-c2ccccc2)c2ccc(NC(C)=O)cc21,-1.23% (inactive)
